# Results published in the supplement of paper PMC9135407.
# Several values for one entry are separate records, joined by “and”; a condition that tells them apart may be missing. Identical values can stand only once. Counter-ions that a name gives are not always drawn. In all, about 5,800 compounds went through this assay and about 620 (11%) showed activity. The sample as a whole holds a higher share of actives than the screen did. A number with no mark means an inactive call.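 Rule for the calls: active = score above a cut-off or among the top three wells of a plate; in these data no inactive exceeds 0.85.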
# System: primary human hepatic stellate cells (donor 1)
# Experiment: scaled lipid accumulation score (0 = DMSO-like, 1 = nortriptyline-like); higher = stronger HSC inactivation (lipid re-accumulation), active = hit call of the paper
# Settings: 48 h
# [1] = library stock concentration: 10 mM
# [2] = library stock concentration: 3.33 mM
# [3] = library stock concentration: 1 mM
# [4] = library stock concentration: 4.7 mM
# [5] = library stock concentration: 80 uM
# [6] = library stock concentration: 400 uM
# [7] = library stock concentration: 2 mM
compound,measurement,setting,value
C=CCNC(N)=S,scaled lipid accumulation score,[1],≤ 0
C=CCNC(N)=S [Allylthiourea],scaled lipid accumulation score,[2],≤ 0
same,scaled lipid accumulation score,[1],≤ -0.001
CCCCCCCCCCCCCCNC(=O)C1CCCCC1 [N-Cyclohexanecarbonyltetradecylamine],scaled lipid accumulation score,[3],0.008
CC(C)c1noc(N2CCC(COc3ccc(-c4ccc(S(C)(=O)=O)cc4)nc3)CC2)n1,scaled lipid accumulation score,[2],0.019
same,scaled lipid accumulation score,[1],0.16
Oc1cc(O)c(Cl)cn1 [Gimeracil],scaled lipid accumulation score,[2],0.014
same,scaled lipid accumulation score,[1],0.04
CCCSc1ccc2[nH]c(NC(=O)OC)nc2c1 [Albendazole],scaled lipid accumulation score,,0.176
same,scaled lipid accumulation score,[2],≤ 0
same,scaled lipid accumulation score,library stock concentration: 7.5 mM,0.449 and ≤ 0
same,scaled lipid accumulation score,[1],≤ -0.027 and 0.562
CCCSc1ccc2nc(NC(=O)OC)[nH]c2c1 [Albendazole],scaled lipid accumulation score,[1],0.892 (active)
COC(=O)Nc1nc2ccc(SC(C)C)cc2[nH]1 [Methiazole],scaled lipid accumulation score,,≤ 0
"O=P(O)(O)O[C@H]1[C@H](O)[C@@H](O)[C@H](OP(=O)(O)O)[C@@H](OP(=O)(O)O)[C@H]1O [D-myo-Inositol-1,3,4-triphosphate (sodium salt)]",scaled lipid accumulation score,[3],≤ 0
CNCCCC1c2ccccc2C=Cc2ccccc21.Cl [Protriptyline hydrochloride],scaled lipid accumulation score,,1.24 (active)
same,scaled lipid accumulation score,[1],0.911 (active)
CNCCCC1c2ccccc2C=Cc2ccccc21 [Protryptyline hydrochloride],scaled lipid accumulation score,library stock concentration: 6.7 mM,0.698
Nc1nc(OCC2CCCCC2)c2[nH]cnc2n1,scaled lipid accumulation score,[1],≤ -0.055
S=P(N1CC1)(N1CC1)N1CC1 [Thiotepa],scaled lipid accumulation score,[1],≤ -0.027
same,scaled lipid accumulation score,library stock concentration: 10.6 mM,≤ 0
CCCCCCCCCCCCCCCCOCC(CO)OC(C)=O (centres undefined) [1-Hexadecyl-2-O-acetyl-glycerol],scaled lipid accumulation score,[3],0.035
CC(C)N1Cc2cc(S(C)(=O)=O)ccc2N(CCN2CC=C(c3c[nH]c4cc(F)ccc34)CC2)S1(=O)=O,scaled lipid accumulation score,[1],0.137
C[C@@]1(C(=O)Nc2ccc(F)nc2)CCCN1c1nc(Nc2cc(C3CC3)n[nH]2)c2cccn2n1,scaled lipid accumulation score,[2],≤ 0
same,scaled lipid accumulation score,[1],0.177
NC(=O)N1c2ccccc2CC(=O)c2ccccc21 [Trileptal],scaled lipid accumulation score,[1],≤ 0
CN1CCC(=C2c3ccccc3CC(=O)c3sccc32)CC1.O=C(O)/C=C/C(=O)O [Ketotifen fumarate],scaled lipid accumulation score,[1],0.913 (active)
CN1CCC(=C2c3ccccc3CCc3sccc32)CC1 [Pizotifen Malate],scaled lipid accumulation score,[2],0.473
CN1CCC(=C2c3ccccc3CCc3sccc32)CC1.O=C(O)CC(O)C(=O)O [Pizotifen Malate],scaled lipid accumulation score,[1],1.32 (active)
CN1CCC(=C2c3ccccc3CC(=O)c3sccc32)CC1 [Ketotifen fumarate],scaled lipid accumulation score,,0.627
same,scaled lipid accumulation score,[4],0.276
same,scaled lipid accumulation score,[1],0.172 and 0.737
CN1CCC(=C2c3ccccc3CC(=O)c3sccc32)CC1,scaled lipid accumulation score,[1],0.593
CN1CCC(=C2c3ccccc3CC(=O)c3sccc32)CC1 [Ketotifen Fumarate],scaled lipid accumulation score,[2],≤ 0
same,scaled lipid accumulation score,[1],0.576
CN1CCC(=C2c3ccccc3CCc3sccc32)CC1 [Pizotyline malate],scaled lipid accumulation score,[4],0.792
CN1CCC(=C2c3ccccc3CCc3sccc32)CC1 [Pizotifen malate],scaled lipid accumulation score,,0.782
NC(=O)N1c2ccccc2CC(=O)c2ccccc21 [Oxcarbazepine],scaled lipid accumulation score,[2],≤ 0
same,scaled lipid accumulation score,library stock concentration: 7.9 mM,≤ 0
same,scaled lipid accumulation score,[1],≤ 0 and ≤ -0.027
CN1CCC(=C2c3ccccc3CCc3sccc32)CC1.O=C(O)/C=C\C(=O)O [Pizotyline],scaled lipid accumulation score,[1],1.2 (active)
C[C@@]12C[C@@]3(O)O[C@@H](O1)[C@]1(COC(=O)c4ccccc4)[C@H]3C[C@@]12O[C@@H]1O[C@H](CO)[C@@H](O)[C@H](O)[C@H]1O [Paeoniflorin],scaled lipid accumulation score,[2],≤ 0
same,scaled lipid accumulation score,[1],≤ 0
COCc1c(C(C)C)nc(C(C)C)c(/C=C/[C@@H](O)C[C@@H](O)CC(=O)O)c1-c1ccc(F)cc1,scaled lipid accumulation score,[1],0.271
COCc1c(C(C)C)nc(C(C)C)c(/C=C/[C@@H](O)C[C@@H](O)CC(=O)O)c1-c1ccc(F)cc1 [Cerivastatin],scaled lipid accumulation score,library stock concentration: 4.4 mM,0.228
CCCOc1ccc(Br)cc1-c1cc(-c2ccc(Cl)cc2)[nH]c1-c1ccncc1,scaled lipid accumulation score,[1],0.006
O=C1NC(=O)c2cc(Nc3ccccc3)c(Nc3ccccc3)cc21,scaled lipid accumulation score,[1],0.353 and 0.003
Cc1cccc(-c2nn3c(c2-c2ccnc4ccc(C(N)=O)cc24)CCC3)n1,scaled lipid accumulation score,[2],0.006
same,scaled lipid accumulation score,[1],≤ 0
O=C(O)CCC/C=C\C[C@@H]1C(=O)C[C@@H](O)[C@@H]1/C=C/[C@@H](O)CC1CCCCC1 [8-iso-16-cyclohexyl-tetranor Prostaglandin E2],scaled lipid accumulation score,[3],≤ 0
COC1CCN(C(=O)c2cc(Cc3n[nH]c(=O)c4ccccc34)ccc2F)CC1,scaled lipid accumulation score,[2],≤ 0
same,scaled lipid accumulation score,[1],≤ -0.001
CN1CCCC(n2nc(Cc3ccc(Cl)cc3)c3ccccc3c2=O)CC1 (centres undefined) [Azelastine HCl],scaled lipid accumulation score,[2],0.604
CN1CCCC(n2nc(Cc3ccc(Cl)cc3)c3ccccc3c2=O)CC1.Cl (centres undefined) [Azelastine hydrochloride],scaled lipid accumulation score,library stock concentration: 4.8 mM,0.978 (active)
same,scaled lipid accumulation score,[1],0.992 (active)
O=C(c1cc(Cc2n[nH]c(=O)c3ccccc23)ccc1F)N1CCN(C(=O)C2CC2)CC1,scaled lipid accumulation score,[2],≤ 0
same,scaled lipid accumulation score,[1],≤ 0
CN1CCCC(n2nc(Cc3ccc(Cl)cc3)c3ccccc3c2=O)CC1.Cl (centres undefined) [Azelastine HCl],scaled lipid accumulation score,[1],1.09 (active)
O=C(c1cc(Cc2n[nH]c(=O)c3ccccc23)ccc1F)N1CCN(C(=O)C2CC2)CC1 [Olaparib],scaled lipid accumulation score,[5],≤ -0.0005
same,scaled lipid accumulation score,[6],≤ -0.0045
same,scaled lipid accumulation score,[7],≤ -0.0045
same,scaled lipid accumulation score,[1],≤ -0.0045
CN1CCCC(n2nc(Cc3ccc(Cl)cc3)c3ccccc3c2=O)CC1 (centres undefined),scaled lipid accumulation score,[1],1.21 (active)
NC(C(=O)O)c1ccc(C(=O)O)c(C(=O)O)c1 (racemic),scaled lipid accumulation score,[1],≤ -0.006
C[C@@H]1CN(c2c(F)c(F)c3c(=O)c(C(=O)O)cn(C4CC4)c3c2F)C[C@H](C)N1,scaled lipid accumulation score,[1],≤ 0
N=C(NO)NCC[C@H](N)C(=O)O,scaled lipid accumulation score,[3],≤ 0
CC(=O)Oc1cccc(O)c1 [Resorcinol monoacetate],scaled lipid accumulation score,[1],0.063
same,scaled lipid accumulation score,library stock concentration: 13.1 mM,≤ 0
"CCCCCCCC/C=C\C/C=C\C/C=C\CCCC(=O)NCCO [5(Z),8(Z),11(Z)-Eicosatrienoic Acid Ethanolamide]",scaled lipid accumulation score,[3],0.015
CCCCCCCC/C=C\C/C=C\C/C=C\CCCC(=O)NCCO [Mead ethanolamide],scaled lipid accumulation score,[3],0.017
CCCCCCCCCCCCCCCC(=O)O[C@H](CC(=O)O)C[N+](C)(C)C,scaled lipid accumulation score,[1],0.027
CCCOc1ccc(C=C2SC(=O)NC2=O)cc1,scaled lipid accumulation score,[5],≤ -0.001
same,scaled lipid accumulation score,[6],≤ -0.001
same,scaled lipid accumulation score,[7],≤ -0.001
same,scaled lipid accumulation score,[1],≤ -0.001
OCC(O)CCO/N=C1\C(c2c(O)[nH]c3ccccc23)=Nc2ccccc21 (centres undefined) [Indirubin Derivative E804],scaled lipid accumulation score,[2],≤ 0
Fc1ccc([C@@H]2CCNC[C@H]2COc2ccc3c(c2)OCO3)cc1 [Paroxetine HCl] [listing 1 of 2 here],scaled lipid accumulation score,[1],0.355
Cl.Fc1ccc([C@@H]2CCNC[C@H]2COc2ccc3c(c2)OCO3)cc1 [Paroxetine HCl],scaled lipid accumulation score,[2],0.491 (active)
c1ccc(N2CCN(CCCOc3ccc4c(c3)OCO4)CC2)cc1 [BP 554 maleate],scaled lipid accumulation score,[1],≤ 0
Cl.Fc1ccc([C@@H]2CCNC[C@H]2COc2ccc3c(c2)OCO3)cc1 [Paroxetine Hydrochloride],scaled lipid accumulation score,,1.22 (active)
Fc1ccc([C@@H]2CCNC[C@H]2COc2ccc3c(c2)OCO3)cc1 [Paroxetine],scaled lipid accumulation score,[1],0.634
Fc1ccc([C@@H]2CCNC[C@H]2COc2ccc3c(c2)OCO3)cc1 [Paroxetine HCl] [listing 2 of 2 here],scaled lipid accumulation score,library stock concentration: 6.1 mM,1.01 (active)
Fc1ccc([C@@H]2CCNC[C@H]2COc2ccc3c(c2)OCO3)cc1 [Paroxetine hydrochloride hemihydrate (MW = 374.83)],scaled lipid accumulation score,[1],0.836
Fc1ccc([C@@H]2CCNC[C@H]2COc2ccc3c(c2)OCO3)cc1 [Paroxetine hydrochloride],scaled lipid accumulation score,[1],0.808
COc1cc(F)c(C(C)C)cc1-c1ccc(C(F)(F)F)cc1CN1C(=O)O[C@H](c2cc(C(F)(F)F)cc(C(F)(F)F)c2)[C@@H]1C [Anacetrapib (MK-0859)],scaled lipid accumulation score,[2],≤ 0
same,scaled lipid accumulation score,[1],≤ 0
C=C1C[C@@H](O)[C@H](/C=C/[C@@H](O)CCCCC)[C@H]1C/C=C\CCCC(=O)O [9-deoxy-9-methylene Prostaglandin E2],scaled lipid accumulation score,[3],0.01
Cc1cc(C)cc(NC(=O)Cc2ccc(OC(C)(C)C(=O)O)cc2)c1 [Efaproxiral Sodium],scaled lipid accumulation score,[2],≤ 0
same,scaled lipid accumulation score,[1],≤ -0.001
O=C1Cc2c([nH]c3ccc([N+](=O)[O-])cc23)-c2ccccc2N1 [Alsterpaullone],scaled lipid accumulation score,[2],≤ 0
COc1ccc(/C=C/C(=O)Nc2c(O)cccc2C(=O)O)cc1OC,scaled lipid accumulation score,[3],≤ 0
O=C(c1ccccc1)c1ccc2n1CCC2C(=O)O (centres undefined) [Ketorolac],scaled lipid accumulation score,[2],≤ 0
same,scaled lipid accumulation score,[1],≤ 0
O=C(c1ccccc1)c1ccc2n1CCC2C(=O)O (centres undefined) [Ketorolac tromethamine],scaled lipid accumulation score,,≤ 0
same,scaled lipid accumulation score,library stock concentration: 5.3 mM,≤ 0
same,scaled lipid accumulation score,[1],0.024
O=C(c1ccccc1)c1ccc2n1CCC2C(=O)O (centres undefined) [Ketorolac tris salt],scaled lipid accumulation score,[1],≤ -0.055
O=C(c1ccccc1)c1ccc2n1CCC2C(=O)O (centres undefined),scaled lipid accumulation score,[1],≤ 0
O=C(c1ccccc1)c1ccc2n1CCC2C(=O)O (centres undefined) [Ketorolac (tromethamine salt)],scaled lipid accumulation score,[3],≤ 0
